Each structure is given as a SMILES string. About 83,000 compounds went through this panel and 20% of them were active in at least one assay; those are over-represented in the sample as a whole.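 How to read the values: 0–100, growth inhibition (40 = 60% inhibited); 0, no net growth; -100 to 0, cell death (-40 = 40% of starting cells died; -100 = all dead).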 A number with no mark means an inactive call. Calls of active or inactive are those of the source.

This experiment has as its system A498 renal. In words: NCI-60 one-dose screen, 48 h (100 = growth as untreated, 0 = no growth, -100 = all killed). The following applies: 10 µM unless noted. As for the experimental part:
Growth inhibition of the A498 human tumor cell line is measured as a screen for anti-cancer activity. Cells are grown in 96 well plates and exposed to the test compound for 48 hours. Compounds are tested at a single concentration, which is 10^-5 M for most compounds. The reported endpoint is percent growth (GI% or GIPRCNT), where numbers from 0 - 100% represent growth inhibition, and numbers from -100% - 0 represent cell death. For example, a value of 40 represents 60% growth inhibition. A value of 0 means no net growth occurred over the course of the experiment. A value of -40 indicates 40% of cells at the beginning of the experiment died by the end of the experiment. A value of -100 means all cells are dead at the end of the experiment.
NCI-60 Human Tumor Cell Lines Screen was performed using the standard one-dose NCI protocol, which is described in more detail at https://dtp.cancer.gov/discovery_development/nci-60/default.htm.
Compounds with GIPRCNT values below 10 were considered active. Activity score was based on GIPRCNT using the following formula: […]
Score is 0 for GIPRCNT values of 100 or above, 50 for GIPRCNT values of 0, and 100 for GIPRCNT values of -100.
Consider `N#C/C(=C\c1ccc(-c2ccc(Br)cc2)o1)c1nc(-c2cccs2)cs1`, for which the growth was 99%.

Turning to `CCSc1sc(-c2ccc(C)cc2)nc1[P+](c1ccccc1)(c1ccccc1)c1ccccc1`, the growth was -46.1% (active).

Regarding `Nc1c(C(=O)Nc2c(Cl)cccc2Cl)sc2nc3c(cc12)C(=O)CCC3`, the growth is 2.03% (active).

On to `NS(=O)(=O)c1ccc(CCNC(=O)/C=C/c2ccc(Cl)cc2)cc1`, for which the growth is 89%.

On to `Fc1ccc(Nc2nnc(-c3ccc(Cl)cc3)o2)cc1`, for which the growth is 92.8%.

On to `O=C(CCCCCn1c2ccccc2c2c3c(c4c5ccccc5[nH]c4c21)C(=O)N(O)C3=O)N1CCOCC1`, for which the growth was 26.9%.

Consider `CCN(CC)C(=O)CCCCCn1c2ccccc2c2c3c(c4c5ccccc5[nH]c4c21)C(=O)N(O)C3=O`, for which the growth was 69.1%.

Regarding `O=C(/C=C/c1cccc2ccccc12)Nc1ncc(Cc2ccccc2)s1`, the growth was -10.8% (active).

For `Fc1ccc(Nc2ccc3c(OCCCN4CCOCC4)cccc3n2)cc1F`, the growth was 69.7%.

For the compound `C=C1C(=O)O[C@H]2[C@H]1CC/C(COC(=O)NCc1cc3ccccc3[nH]1)=C\CC[C@@]1(C)O[C@@H]21`, the growth was 92.5%.

As to `O=c1[nH]c(=S)[nH]c2nc[nH]c12`, the growth is 93.4%.

On to `N#CC1c2ccccc2-c2ccccc2N1C(=O)c1ccccc1` (stereo not given), for which the growth is 8.67% (active).

On to `CC/C(=N/NC(N)=O)c1ccccc1`, for which the growth is 105%.

In the case of `C=C(C)[C@@H]1CC[C@]2(C(=O)O)CC[C@]3(C)[C@H](CC[C@@H]4[C@@]5(C)C/C(=C/c6cccc(I)c6)C(=O)C(C)(C)[C@@H]5CC[C@]43C)[C@@H]12`, the growth was 22.1%.

On to `O=C1CCC/C=C\C[C@H]2C=C(Cl)C(=O)/C2=C/C[C@H](CCCCC(F)(F)F)OC(=O)CCC/C=C\C[C@H]2C=C(Cl)C(=O)/C2=C/C[C@H](CCCCC(F)(F)F)O1`, for which the growth is -49.5% [7.5 µM] (active).

On to `COc1ccc(NC(=O)c2ccoc2COc2ccccc2)cc1`, for which the growth was 99.7%.

Take `COC(=O)[C@]12CC[C@@H](C)[C@H](C)[C@@H]1C1=CC[C@@H]3[C@@]4(C)C(c5ncon5)=C[C@@](C)(CO)C4=CC[C@@]3(C)[C@]1(C)CC2`: the growth is -36.4% (active).

`CCN1CCN(C(=O)[C@]23CCC(C)(C)C[C@H]2C2=CC[C@@H]4[C@@]5(C)CC/C(=N/O)C(C)(C)[C@@H]5CC[C@@]4(C)[C@]2(C)CC3)CC1`: the growth was 85.2%.

Regarding `CNC(=O)c1cc(Oc2ccc3nc(NC(=O)Nc4ccc(Cl)cc4)sc3c2)ccn1`, the growth is 117%.

For `Cc1cccc(C)c1NCc1nc(-c2ccccc2)n[nH]1`, the growth was 100%.

Take `COc1cccc(-c2nn(-c3ccccc3)cc2-c2ccnc(NCCCNS(=O)(=O)c3ccc(C(F)(F)F)cc3)c2)c1`: the growth is 20.3%.

Regarding `COc1ccc(C2NC(=O)Nc3ccccc32)c(OC)c1` (stereo not given), the growth is 105%.

Regarding `COc1ccc(-c2nc3c(c(C)nn3-c3ccc(F)cc3)c(=O)[nH]2)cc1`, the growth was 70.8%.

As for `COC(=O)[C@]12CC[C@@H](C)[C@H](C)[C@@H]1C1=CC[C@@H]3[C@@]4(C)C[C@@H](O)[C@H](O)[C@@](C)(CO)C4=CC[C@@]3(C)[C@]1(C)CC2`, the growth was -94.7% (active).

For the compound `C#CCn1c(C)cc(C)c(C#N)c1=O`, the growth was 104%.

Regarding `Cc1cc(N(CCCNc2ccnc3cc(Cl)ccc23)Cc2ccco2)nc(Cl)n1`, the growth is 46.1%.

As to `COc1cc(/C=N/NC(=S)NNC(=S)NC2CCCCC2)cc(OC)c1OC`, the growth is 96.6%.

For `C=COCCCCCCCCCCCCCCCCCC`, the growth is 92.7%.

On to `O=C(N/N=C\c1ccccc1O)C1CC1`, for which the growth is 113%.

In the case of `N=c1ccc2nc3c(cc(N)c4ccccc43)oc-2c1`, the growth is -21.4% (active).

In the case of `Nc1ccccc1NC(=O)c1ccc(CN2CCC/C(=C\c3ccccn3)C2=O)cc1`, the growth was 7.96% (active).

Turning to `COc1ccc2c(c1)c(-c1nc(-c3cn(C)c4ncccc34)cs1)cn2CCN`, the growth was 97.4%.

Turning to `Cc1nnc2nc(N)[nH]n2c1=O`, the growth was 118%.

For `COc1cc(-c2cc3ncccc3c3nc(OCCN(C)C)c4cccnc4c23)cc(OC)c1OC`, the growth was -72.6% (active).

For the compound `COC(=O)[C@]12CC[C@@H](C)[C@H](C)[C@@H]1C1=CC[C@@H]3[C@@]4(C)C[C@@H](OC(C)=O)[C@H](O)[C@@](C)(COC(C)=O)[C@@H]4[C@H](O)C[C@@]3(C)[C@]1(C)CC2`, the growth is -94.4% (active).

Turning to `COc1ccc(/C(=C\c2ccc3c(c2)OCO3)C(=O)Nc2nc3ccccc3s2)cc1OC`, the growth is 78.8%.

Take `C/C(=N\Nc1ccc2ccccc2n1)c1ccccn1`: the growth was 11.1%.

Take `CC(C)=CCC[C@](C)(O)[C@H]1CC[C@]2(C)[C@@H]1CC[C@@H]1[C@@]3(C)C/C(=C/c4ccc(Br)cc4)C(=O)C(C)(C)[C@@H]3CC[C@]12C`: the growth is 80.8%.

As to `COc1ccc2c(c1)c(-c1nc(-c3cn(C)c4ncccc34)cs1)cn2CCCN1CCCCC1`, the growth is 74.7%.

As for `COc1ccc(C2=NN(c3nc(-c4ccc(OC)cc4)c(C#N)c(=O)n3C)C(=O)CC2)cc1`, the growth is 116%.

For the origin of these results see PubChem BioAssay (NCI).
